In PubChem BioAssay:
Inconclusive results are not listed. For some of these results: Entries with a potency or affinity are not part of this list. Activity calls are given as the source filed them. Unless noted, how the calls were made is not given here.

Legend:
[1] = biological target: Calcium-dependent protein kinase 1 (Plasmodium falciparum (isolate 3D7)) (UniProt P62344); assay: PfCDPK1 kinase inhibitors, biochemical, TCAMS library (AID 1159585; cut-off not given, nearly all actives have IC50 up to about 0.98 µM;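 further: inhibitors leave more ATP so luminescence rises with inhibition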); details: recombinant PfCDPK1, Kinase-Glo ATP depletion luminescence
[2] = biological target: Plasmodium falciparum protein kinase 6 (PK6, PF3D7_1337100) (UniProt Q8IDW1); assay: PfPK6 kinase inhibitors, biochemical, TCAMS library (AID 1159586); details: recombinant PfPK6, Kinase-Glo ATP depletion luminescence
[3] = biological target: Protein kinase 7 (PK7), Plasmodium falciparum 3D7 (PF3D7_0213400) (UniProt Q7YTF7); assay: inhibition of Plasmodium PK7 catalytic activity – biochemical, TCAMS antimalarial set, Kinase-Glo luminescence (AID 1159587); details: recombinant PfPK7, Kinase-Glo ATP depletion luminescence
[4] = biological target: Calcium-dependent protein kinase 4 (Plasmodium falciparum (isolate 3D7)) (UniProt Q8IBS5); assay: PfCDPK4 kinase inhibitors, biochemical, TCAMS library (AID 1159588; cut-off not given, nearly all actives have IC50 up to about 0.91 µM); details: recombinant PfCDPK4, Kinase-Glo ATP depletion luminescence
[5] = protection of motor neurons from glutamate death, cell-based, TUNEL DNA degradation staining, MNGlu (AID 1594); details: glutamate-induced death, at 1 µM, hits give high values

Sequence of Protein kinase 7 (PK7), Plasmodium falciparum 3D7 (PF3D7_0213400) (Q7YTF7 1-343): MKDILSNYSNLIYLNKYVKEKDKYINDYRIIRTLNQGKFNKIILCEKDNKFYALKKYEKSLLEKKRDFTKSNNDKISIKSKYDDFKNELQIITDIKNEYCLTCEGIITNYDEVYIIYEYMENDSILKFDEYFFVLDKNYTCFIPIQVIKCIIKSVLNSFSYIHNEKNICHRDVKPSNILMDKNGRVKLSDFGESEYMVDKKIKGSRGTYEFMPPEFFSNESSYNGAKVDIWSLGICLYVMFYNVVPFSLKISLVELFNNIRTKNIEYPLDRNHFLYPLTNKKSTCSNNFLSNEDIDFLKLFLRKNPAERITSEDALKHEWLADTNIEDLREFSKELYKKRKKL
Sequence of Plasmodium falciparum protein kinase 6 (PK6, PF3D7_1337100) (Q8IDW1 1-305): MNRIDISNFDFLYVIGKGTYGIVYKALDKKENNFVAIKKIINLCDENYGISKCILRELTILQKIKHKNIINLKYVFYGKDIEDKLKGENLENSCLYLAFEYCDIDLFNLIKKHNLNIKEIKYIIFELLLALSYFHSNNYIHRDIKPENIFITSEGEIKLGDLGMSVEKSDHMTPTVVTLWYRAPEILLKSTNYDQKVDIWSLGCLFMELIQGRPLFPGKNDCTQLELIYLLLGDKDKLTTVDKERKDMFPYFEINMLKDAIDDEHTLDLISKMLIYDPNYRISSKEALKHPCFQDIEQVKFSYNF
Sequence of Calcium-dependent protein kinase 1 (Plasmodium falciparum (isolate 3D7)) (P62344 whole entry, looked up): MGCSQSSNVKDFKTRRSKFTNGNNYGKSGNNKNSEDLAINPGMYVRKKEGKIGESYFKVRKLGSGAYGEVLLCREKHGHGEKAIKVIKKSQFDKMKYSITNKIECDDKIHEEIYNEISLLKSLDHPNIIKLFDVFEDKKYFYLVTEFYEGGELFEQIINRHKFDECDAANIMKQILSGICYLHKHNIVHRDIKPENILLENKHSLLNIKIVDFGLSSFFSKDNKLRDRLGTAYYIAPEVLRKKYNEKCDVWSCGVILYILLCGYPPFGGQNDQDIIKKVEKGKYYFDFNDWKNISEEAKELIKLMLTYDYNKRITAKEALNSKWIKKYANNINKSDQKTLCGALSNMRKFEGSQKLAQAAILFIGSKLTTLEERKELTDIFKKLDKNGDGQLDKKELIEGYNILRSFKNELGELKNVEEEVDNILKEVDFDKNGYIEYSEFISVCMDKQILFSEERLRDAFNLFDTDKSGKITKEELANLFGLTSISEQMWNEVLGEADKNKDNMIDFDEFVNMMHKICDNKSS
Sequence of Calcium-dependent protein kinase 4 (Plasmodium falciparum (isolate 3D7)) (Q8IBS5 whole entry, looked up): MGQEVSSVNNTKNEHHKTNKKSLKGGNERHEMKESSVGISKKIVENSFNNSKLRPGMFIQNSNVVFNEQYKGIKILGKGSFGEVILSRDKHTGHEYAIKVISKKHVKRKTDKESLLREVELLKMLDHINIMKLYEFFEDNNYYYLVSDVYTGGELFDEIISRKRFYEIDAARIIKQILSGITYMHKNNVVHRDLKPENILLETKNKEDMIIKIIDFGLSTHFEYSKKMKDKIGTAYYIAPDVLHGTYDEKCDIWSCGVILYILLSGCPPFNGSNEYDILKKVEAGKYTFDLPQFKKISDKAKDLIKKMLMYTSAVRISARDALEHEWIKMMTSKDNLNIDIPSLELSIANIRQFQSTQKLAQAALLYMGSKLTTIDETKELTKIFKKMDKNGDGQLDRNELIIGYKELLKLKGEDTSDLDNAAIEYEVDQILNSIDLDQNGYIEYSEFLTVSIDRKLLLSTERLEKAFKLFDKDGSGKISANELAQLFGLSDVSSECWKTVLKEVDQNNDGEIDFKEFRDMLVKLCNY

SMILES | outcome [1] | outcome [2] | outcome [3] | outcome [4] | protection [5]
NC12CC3CC(CC(C3)C1)C2 | inactive | inactive | inactive | inactive | –
c1ccc([C@H]2CN3CCSC3=N2)cc1 | inactive | inactive | inactive | inactive | –
COC1=CC(=O)C[C@@H](C)[C@]12Oc1c(Cl)c(OC)cc(OC)c1C2=O | – | – | – | – | 17% (active)
O=C(CCCN1CC=C(n2c(=O)[nH]c3ccccc32)CC1)c1ccc(F)cc1 | – | – | – | – | 35% (active)
